Results from PubChem BioAssay AID624257 (Broad Institute, 2012).
Entries with a potency or affinity are not part of this list. Calls of active or inactive are those of the source.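 Rule for the calls: active = compound slowing PglD reaction, half-maximal concentration at most twice top tested dose, in every test run; inconclusive = test runs disagree, or weak flat or poorly fitted curves; inactive = the rest.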

Biological target: PglD acetyltransferase (Campylobacter jejuni) (UniProt O86157)
Experiment: PglD acetyltransferase inhibitors, dose response, biochemical, DTNB absorbance, cherry-picked samples, set 2 (AID 624257)
Conditions: Purified PglD, DTNB absorbance 412 nm, CoA release; series mostly up to 19.5 µM

Chain of PglD acetyltransferase (Campylobacter jejuni) (O86157 1-203): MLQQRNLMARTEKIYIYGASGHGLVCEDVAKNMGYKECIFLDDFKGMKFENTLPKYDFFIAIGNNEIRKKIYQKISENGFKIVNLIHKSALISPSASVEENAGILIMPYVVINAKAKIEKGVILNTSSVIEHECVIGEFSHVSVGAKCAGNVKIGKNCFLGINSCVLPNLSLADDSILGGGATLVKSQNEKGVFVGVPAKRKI

outcome, inactive:
CCc1ccc(N=C2NC(=O)/C(=C/c3cc(Br)c(OCC(=O)O)c(OC)c3)S2)cc1, C=CC1=C(C(=O)O)N2C(=O)[C@@H](NC(=O)/C(=N/OCC(=O)O)c3csc(N)n3)[C@H]2SC1, CCn1c(SCc2nc3sc(C(=O)O)c(C)c3c(=O)[nH]2)nc2ccccc21
